From PubChem
AmpC no deterg: qHTS Inhibitors of AmpC Beta-Lactamase (assay without detergent); AmpC nitrocefin hydrolysis, absorbance 480 nm, 0.0001% Triton; P00811; actives 0.52% (n = 330,000); Potency, µM (titrated, usually from 57.1 µM), for inactives: at the highest dose activity change, negative = inhibition, usual class: inhibitors;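 also: plate controls were no compound for no effect and no enzyme for full effect; nearly all actives have a fitted effect of over 20% in size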
Target sequence (P00811 whole entry, looked up): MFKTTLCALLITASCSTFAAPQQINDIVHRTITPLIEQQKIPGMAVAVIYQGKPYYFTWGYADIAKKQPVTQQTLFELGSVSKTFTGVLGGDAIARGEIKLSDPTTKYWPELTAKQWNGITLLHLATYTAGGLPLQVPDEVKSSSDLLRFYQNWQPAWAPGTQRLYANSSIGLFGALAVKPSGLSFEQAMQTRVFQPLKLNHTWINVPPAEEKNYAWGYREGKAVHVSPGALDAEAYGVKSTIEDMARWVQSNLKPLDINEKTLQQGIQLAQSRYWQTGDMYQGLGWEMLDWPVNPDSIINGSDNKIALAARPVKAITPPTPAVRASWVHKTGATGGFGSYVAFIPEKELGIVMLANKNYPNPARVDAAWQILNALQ
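20 mM phosphate pH 7.0 + 0.01% (detergent screen) or 0.0001% Triton X-100; 5.3 nM AmpC reagent; cpd preinc 15 min RT; nitrocefin (800 uM stock) to start; A480 q20 s × 4 min; Activity was normalised to no-enzyme and no-compound control wells.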
Sm TGR inh: qHTS Assay for the Inhibitors of Schistosoma Mansoni Peroxiredoxins. AID 485364, 2010. actives 3% (n = 360,000). purified TGR, DTNB reduction, TNB absorbance 405 nm. Schistosoma mansoni thioredoxin glutathione reductase (TGR), Q962Y6. Potency, µM (titrated, usually from 114 µM), without a hit: top-dose activity change, negative = inhibition, hits mostly inhibitors; also: nearly all actives have a fitted effect of over 60% in size
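Kinetic colorimetric format: TGR-catalysed, NADPH-driven DTNB reduction monitored via TNB absorbance. Enzyme dispensed at 20 nM; compound exposure 15 min at room temperature before reaction start.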
AmpC inh detg: qHTS Inhibitors of AmpC Beta-Lactamase (assay with detergent) | P00811 | AmpC hydrolysis of nitrocefin, absorbance 480 nm, 0.01% Triton | Potency, µM (series often up to 114 µM), without a hit: at the top dose activity change, negative = inhibition, most hits filed as inhibitors | actives 0.041% (n = 370,000);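 also: 0% = no-compound wells and -100% = no-enzyme wells; nearly all actives have a fitted effect of over 25% in size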
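20 mM phosphate pH 7.0 + 0.01% (detergent screen) or 0.0001% Triton X-100; 5.3 nM AmpC reagent; cpd preinc 15 min RT; nitrocefin (800 uM stock) to start; A480 q20 s × 4 min; Activity was normalised to no-enzyme and no-compound control wells.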
* marks the source's active call; other numbers are inactive results; u = inconclusive; x = not tested or not shown. Rows were chosen to be rich in hits. Some 3.3% of all compounds tested hit in one or more screens of this group. Calls follow the shape of the dose curve; as a rule, active = well fitted curve in the direction sought with a large enough effect; inconclusive = small, poorly fitted or top-dose-only effect, or another doubt; inactive = no such curve, though single readings can be large; an effect the other way counts as inactive or inconclusive. Unless noted, % is scaled to controls: 0 for no effect and ±100 for the full control effect; potency is read from the fitted curve at half-maximal effect.

SMILES | AmpC no deterg | Sm TGR inh | AmpC inh detg
O=[N+]([O-])c1ccc(Cl)c2c1C1C=CCC1C(c1ccccn1)N2 (configuration not stated) | -28% | 20µM* | 2%
CCCOc1ccc(N2C(=O)CC(N3CCCC(C(=O)N4CCCC4)C3)C2=O)cc1 (configuration not stated) | 12% | 35µM* | u
COc1ccccc1/C=C/C(=O)/C=C/c1ccccc1O | u | 20µM* | 3%
Cc1ccc(S(=O)(=O)Nc2ccc3c(c2)c(C(=O)OC(C)C)c(C)n3S(=O)(=O)c2ccc(C)cc2)cc1 | x | 1% | 9%
O=C1S/C(=C\C=C\c2ccco2)C(=O)N1c1ccc(O)cc1 | 32µM* | u | -3%
Cc1ccc(Cl)cc1N1CCN(c2nc3ccccc3c3nc(-c4cccnc4)nn23)CC1 | x | -3% | 2%
COc1ccc(NC(=O)c2nc(SCc3ccccc3F)ncc2Cl)cc1 | x | 1% | 21%
COc1ccc2c(c1)NC(c1ccc(OCC(C)C)cc1)=NC(c1ccncc1)=N2 | x | -8% | -3%
O=c1[nH]c(C2CCCN(S(=O)(=O)c3ccccc3)C2)nc2c1nnn2Cc1ccccc1 (configuration not stated) | -14% | 89µM* | -14%
Cc1c(C)n(Cc2ccccc2)c2ccc(C(=O)NCC(C)c3ccccc3)cc12 (configuration not stated) | x | 3% | -4%
CC(=O)Nc1ccc(S(=O)(=O)Nc2cccc(-c3ccc(N4CCC(C)CC4)nn3)c2)cc1 | x | -4% | -5%
Cc1cc(C(=O)CN2C(=O)NC3(CCCCC3)C2=O)c(C)n1Cc1ccco1 | -4% | -11% | 2%
CN(C)/C=N/C(=S)Nc1ccccc1Cl | 2% | x | 4%
C/C=C/C=C/C(=O)[C@@H]1[C@@H]([C@]2(C)OC(=O)C(C)=C2O)[C@H]2/C(=C(O)/C=C/C=C/C)C(=O)[C@]1(C)C(=O)C2(C)O (some centres not stated) | -5% | 10µM* | 2%
CCC(=O)N(C1=C(NC)C(=O)c2ccccc2C1=O)C(C)C | -10% | -3% | 6%
COCCOC(=O)c1nccnc1C(=O)Nc1ccc(S(=O)(=O)N2CCOCC2)cc1 | 6% | 3% | -1%
CC(=O)c1ccc2noc(-c3ccc(Cl)cc3)c2c1 | -28% | 28µM* | 0%
CC(=O)Nc1ccc(S(=O)(=O)N2CCCc3ccccc32)cc1 | -7% | -27% | -1%
CCC(C)NC(=O)Nc1ccc(Br)cc1 (configuration not stated) | -15% | 13% | -11%
COC(=O)N1C(=O)[C@](Cc2ccccc2)(c2ccccc2)N1C(=O)OC | -29% | 3.5µM* | 1%
Cc1ccc2c(c1)-c1onc(C(=O)N3CCN(c4ccc(Cl)cc4)CC3)c1CO2 | x | 5% | 6%
Cc1ccc(-c2cc(C(=O)Nc3cc([N+](=O)[O-])ccc3C)no2)cc1F | x | -13% | 10%
COc1ccccc1C1C=C(c2ccc(Cl)cc2)Nc2nc(NS(C)(=O)=O)nn21 (configuration not stated) | -7% | 40µM* | 0%
CN(Cc1nccn1C)C(=O)c1cc(COc2cccc(C(F)(F)F)c2)on1 | 109% | -23% | u
CCc1cc(=O)n2c([nH]c3ccccc32)c1C#N | -12% | -17% | -3%
SMILES | AmpC no deterg | Sm TGR inh | AmpC inh detg
CCOC(=O)c1cc(-c2ccc(OC)cc2)n(CCC(=O)NCCc2ccc(OCC)c(OCC)c2)c1C | x | 3% | 10%
CCN1CCN(Cc2nc3c(c(=O)[nH]c(=O)n3C)n2Cc2ccccc2Cl)CC1 | -21% | 0% | u
Cc1ccc(Cl)cc1NC(=O)Cn1c(SCC(=O)NCc2ccccc2)nc2ccccc21 | x | 0% | 7%
CCCS(=O)(=O)N1CCN(S(=O)(=O)c2ccccc2)CC1 | 4% | 1% | 4%
CCOC(=O)c1c(C)oc2c1cc(O)c1ccccc12 | -29% | -20% | -2%
CCC(=O)N1c2ccc(S(=O)(=O)CCC(=O)N3CCN(c4ccccc4F)CC3)cc2CC1C (configuration not stated) | 92% | 22µM* | -7%
CCOC(=O)c1c(NC(=O)CSc2nnc(-c3ccccc3)n2CC)sc(C(C)=O)c1C | 80% | -15% | -21%
COc1ccc(CNC(=O)CSCc2ccc(C)cc2)c(OC)c1 | x | 4% | 6%
COC(=O)c1ccc(NC(=O)c2c(NCc3ccc(C)o3)sc3c2CCCC3)cc1 | x | u | 9%
CC(=O)OC1c2ccccc2C(=O)N1c1ccccc1C (configuration not stated) | -15% | -1% | -8%
CC(C)c1cccc(C(C)C)c1NS(=O)(=O)c1cccs1 | x | 5% | 2%
CC(C)CC(NC(=O)/C(=C/c1ccco1)NC(=O)c1ccc(Br)o1)C(=O)O (configuration not stated) | -27% | 45µM* | -6%
CCOC(=O)c1ccc(NC(=O)c2c(NCc3sccc3C)sc3c2CCCCC3)cc1 | x | 50µM* | 3%
Cc1ccc(NC(=O)Nc2cc(S(=O)(=O)N(C)C)ccc2C)cc1 | 25µM* | 3% | -8%
CC1(C)Oc2ccc3ccc(=O)oc3c2C(N2CCCCC2)C1O (configuration not stated) | 99% | 35µM* | u
CCC(C)Nc1ccc(NC(C)CC)cc1 (configuration not stated) | 79% | 32µM* | 1%
Cc1ccc(NC(=O)Cn2nc(C)c3nn(-c4ccc(Cl)cc4)c(C)c3c2=O)cc1F | x | 9% | -5%
Cc1ccc(-c2nc3ccccc3n2C)o1 | -16% | 16µM* | u
Cc1noc(Cn2c(=O)c3cc4c(cc3n(CC(=O)Nc3cccc(Cl)c3)c2=O)OCO4)n1 | x | -11% | -9%
CCOc1ccc2nc(N3CCCC(C(=O)Nc4ccccc4CC)C3)sc2c1 (configuration not stated) | x | 0% | 0%
Cn1c(=O)oc2cc(S(=O)(=O)NC(CC(=O)O)c3cccc(Br)c3)ccc21 (configuration not stated) | x | -13% | 8%
CC(C)Oc1ccc(CNC(=O)CCCn2c(=O)c3cccn3c3cccnc32)cc1 | x | 8% | -5%
CC[C@@]1(c2ccccc2)C(=O)N(C(=O)OC)N1C(=O)OC | -21% | 2µM* | 5%
c1ccc(-c2nc3nc4ccccc4nc3n2Cc2ccco2)cc1 | 20% | 10µM* | -14%
CC(CCO)Nc1nc2c(c(=O)n(C)c(=O)n2C)n1Cc1ccc(Br)cc1 (configuration not stated) | x | 0% | 2%
SMILES | AmpC no deterg | Sm TGR inh | AmpC inh detg
Cc1ccc(/C=N/Nc2cccc3cccnc23)c(O)c1 | -36% | 32µM* | 0%
CCOc1ccc(OCC(=O)NCCS(=O)(=O)N2CCN(c3ccccc3F)CC2)cc1 | x | 3% | -5%
O=C(CC1C(=O)NCCN1CC1CCCCC1)NCc1ccc(Cl)cc1 (configuration not stated) | 159% | u | 4%
Cc1ccc(NC(=O)c2oc3ccc(S(=O)(=O)N4CCCCCC4)cc3c2C)c(C)c1 | x | 5% | 17%
O=C(CN1C(=O)COc2ccc(S(=O)(=O)N3CCCCCC3)cc21)N1CCN(c2ccc(Cl)cc2)CC1 | x | 10% | 1%
COCCCNC(=O)CS(=O)Cc1nc(-c2cccc(OC)c2)oc1C (configuration not stated) | 8% | 40µM* | -3%
O=C(O)CCc1ccc(-c2cccs2)n1NC(=O)c1ccccc1Br | -18% | u | 0%
C=CCn1c(CSc2ccccc2[N+](=O)[O-])n[nH]c1=S | u | -19% | -8%
CCOc1ccccc1C1C(C#N)=C(N)Oc2cc(C)n(C)c(=O)c21 (configuration not stated) | -11% | 40µM* | 2%
CCOC(=O)C1(CCOc2ccccc2)CCN(Cc2ccc(OC)c(O)c2)CC1 | 34% | -1% | -7%
